# Source: the supplement of paper PMC10732440
# ± gives the standard deviation of the averaged measurements.
# System: Caenorhabditis elegans N2 infected with Nematocida parisii ERTm1
# Assay: progeny production relative to DMSO uninfected control; higher = more progeny despite microsporidia infection (inhibition of infection with low host toxicity)
# Settings: infection time 6 days
# Method in brief: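 Progeny production is reported as a percentage of spore-free vehicle wells and averaged across replicates. It was measured after bleach-synchronised wild-type C. elegans L1 larvae (100 per well) spent 6 days shaking at 21°C in K-medium with E. coli OP50, 15,000 N. parisii spores/μL and compound at 100 μM or 40 μM in 1% DMSO. Counting used Rose Bengal staining, flatbed scanning and WorMachine, and each compound and dose was tested three times.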
SMILES,progeny production (40 µM),progeny production (100 µM)
O=C(NCc1ccccc1Cl)c1cnc2ccccc2n1,6.81 ± 1%,12.1 ± 12%
C[C@@H](NC(=O)c1ccccc1-c1ccccc1)B(O)O,3.09 ± 1.4%,21.8 ± 15%
Fc1ccc2c(/C=C/c3nnn[nH]3)c[nH]c2c1,3.91 ± 4%,12.2 ± 9.8%
CC[C@H]1OC(=O)[C@H](C)[C@@H](O[C@H]2C[C@@](C)(OC)[C@@H](O)[C@H](C)O2)[C@H](C)[C@@H](O[C@@H]2O[C@H](C)C[C@H](N(C)C)[C@H]2O)[C@](C)(O)C[C@@H](C)C(=O)[C@H](C)[C@@H](O)[C@]1(C)O,3.49 ± 0.53%,–
O=c1[nH]c(=O)n(Cc2cccc(Oc3ccccc3)c2)cc1Nc1ccccc1,4.29 ± 3.5%,9.39 ± 4.3%
Cc1ccc(S(=O)(=O)Nc2cccc3cccnc23)cc1,6.57 ± 3.6%,7.42 ± 4.3%
O=S(=O)(Nc1ccccc1)c1ccc(NC(=S)Nc2ccccc2)cc1,8.72 ± 4.5%,11.2 ± 6.4%
O=C(O)COc1cccc2c1CC[C@](O)(COC(=O)N(c1ccccc1)c1ccccc1)C2,4.24 ± 0.25%,15.6 ± 8.1%
COc1cc(C)c2c(Oc3cccc(C(F)(F)F)c3)c(OC)cc(NC(C)CCCN)c2n1 (stereo unspecified),4.23 ± 1%,–
CC(N)C12CC3CC(CC(C3)C1)C2 (stereo unspecified),3.85 ± 0.59%,6.21 ± 1.8%
Cc1nc(Nc2ccc(F)cc2)nc(N2CCc3ccccc3C2C)c1C (stereo unspecified),2.7 ± 0.53%,20.9 ± 25%
CC[C@H](CO)Nc1nc(NCc2ccccc2)c2ncn(C(C)C)c2n1,4.15 ± 1.7%,13.5 ± 9.8%
C=CCN(C(=O)OCc1ccc([N+](=O)[O-])cc1)C1CCN(CC[C@](C)(CN(C)S(=O)(=O)c2ccccc2)c2ccccc2)CC1,3.88 ± 1.4%,5.72 ± 2.3%
Nc1nc(NC2Cc3ccc(F)cc3C2)nc(N2CCCCC2)n1 (stereo unspecified),5.65 ± 3.6%,6.63 ± 4.3%
CCOC(=O)Nc1cc(NC(C)CC(C)CN(CC)CC)c2nc(-c3ccccc3)c(-c3ccccc3)nc2n1 (stereo unspecified),2.55 ± 1%,13.3 ± 9.8%
CC(C)=CCC/C(C)=C/CNCCNC1C2CC3CC(C2)CC1C3 (stereo unspecified),6.62 ± 1.2%,30 ± 23%
CC1(C)CC(NC(=O)C(=O)Nc2ccc(Cl)cc2)CC(C)(C)N1,2.32 ± 0.043%,8.19 ± 5.5%
CC(=O)N[C@H](C)C(=O)N[C@H](Cc1ccccc1)C(=O)O,9.08 ± 7.2%,10 ± 3.2%
CCCC(=O)OCCc1ccccc1,5.19 ± 1.8%,11.9 ± 12%
O=C(Nc1ccccc1C(=O)O)c1cccc(Oc2ccccc2)c1,3.52 ± 1.3%,16.2 ± 14%
COc1nc2ccc(Br)cc2cc1[C@@H](c1ccccc1)[C@@](O)(CCN(C)C)c1cccc2ccccc12,7.24 ± 3.5%,14.3 ± 4.9%

SMILES,progeny production (40 µM),progeny production (100 µM)
OB1OCc2cc(Cl)ccc21,4.68 ± 1.6%,21.3 ± 17%
COc1ccc(NC(=O)c2cc3ccccn3n2)cc1,9 ± 5.7%,13.6 ± 6%
Cc1[nH]c2ccccc2c1CC(=O)N[C@@H](Cc1ccccc1)C(=O)N(C)c1ccccc1,4.28 ± 2.4%,17.6 ± 9.7%
COc1cc(NCc2ccc3nc(N)nc(N)c3c2C)cc(OC)c1OC,2.11 ± 0.79%,–
Cc1ccc(Oc2ccccc2-c2csc(N=C3NCCCN3)n2)c(C)c1,4.22 ± 1.2%,14.8 ± 12%
Cc1cc(NS(=O)(=O)c2ccc(-c3ccc(F)cc3F)cc2)no1,4.39 ± 1.9%,–
N#Cc1cc([N+](=O)[O-])ccc1Oc1ccccc1Cl,5.2 ± 2%,14.5 ± 8.1%
Clc1ccc(Cn2c(CN3CCCC3)nc3ccccc32)cc1,3.41 ± 1.9%,6.88 ± 1.8%
Nc1nc(=O)c(Br)c(-c2ccccc2)[nH]1,5.86 ± 5.3%,9.38 ± 7.4%
N#C/C(=C1/SC[C@H](c2ccc(Cl)cc2Cl)S1)n1ccnc1,3.11 ± 0.38%,4.59 ± 2.5%
O=C(O)c1ccc(-c2ccc(O[C@H]3O[C@H](CO)[C@@H](O)[C@H](O)[C@@H]3O)cc2)cc1,5.12 ± 2.8%,7.21 ± 4.6%
Cc1cc(CCOc2c(C)cc(-c3nnn(C)n3)cc2C)on1,4.64 ± 1.1%,8.74 ± 2.1%
CC(C)CCN1C(=O)C(C2=NS(=O)(=O)c3cc(NS(C)(=O)=O)ccc3N2)=C(O)[C@@H]2[C@H]3CC[C@H](C3)[C@@H]21,3.42 ± 3.9%,9.92 ± 5.3%
CONC(=N)c1ccc(-c2ccc(-c3ccc(C(=N)NOC)cc3)o2)cc1,5.44 ± 1.7%,14.6 ± 6%
Nc1nc(F)nc2c1ncn2[C@H]1O[C@@H](CO)[C@H](O)[C@@H]1O,2.33 ± 1%,4.1 ± 1.2%
Clc1cc(Cl)c2c(c1)CCc1ccccc1C2n1ccnc1 (stereo unspecified),7.16 ± 0.49%,–
Cc1cc(-c2ccccc2)c(C(=O)C(=O)Nc2ccc(N3CCN(c4ncc(F)cn4)CC3)cc2)n1C,2.94 ± 0.74%,–
COc1ccccc1NC(=O)c1ccccc1Sc1ccc([N+](=O)[O-])cc1,6.65 ± 3.2%,14.7 ± 2.9%
CCc1ccccc1OCCN1CCCCCC1,7.17 ± 1.6%,20.2 ± 6%
O=C1NC(=S)N/C1=C\c1cc(Br)cc(Br)c1O,6.18 ± 0.84%,10.2 ± 8.1%
